# Laboratory results published in PubChem BioAssay AID1347428 (National Center for Advancing Translational Sciences (NCATS), 2020).
# The campaign covered roughly 91,000 compounds. About 290 (0.32%) were called active. Inconclusive results (about 7%) are left out. Many of the other results were omitted from the sample, so actives are more common in it than they were. Unmarked numbers belong to inactive results. Calls come from the whole dose curve; as a rule, active = well fitted inhibition curve with a large enough effect; inconclusive = small, poorly fitted or top-dose-only effect; inactive = no such curve, though single readings can be large or run the other way.
# Biological target: Single-stranded DNA cytosine deaminase (Homo sapiens) (UniProt Q9GZX7)
# Assay: Primary qHTS assay for inhibitors of Activation Induced Cytidine Deaminase (AID): AID signal; note: nearly all actives have a fitted effect of over 25% in size
# Conditions: AID deamination FRET fluorescence, UDG-coupled, 4 h; series mostly up to 115 µM; activity change, negative = inhibition: at the top concentration
# From the text: Assay Provider (PI) Patricia Gearhart Ph.D.
# National Institute on Aging
# National Institute of Health (NIH), Bethesda, MD
# Assay Provider (PI) Rahul Kohli Ph.D.
# Perelman School of Medicine
# University of Pennsylvania, Philadelphia, PA
# Activation-Induced Deaminase (AID) is a cytosine deaminase which converts cytosine into uracil within stretches of ssDNA. The presence of uracil in DNA initiates a cascade of mutagenic DNA repair to introduce point mutations and DNA double strand breaks. Specific targeting of AID to the immunoglobulin heavy chain loci (Igh) promotes mutagenesis in the antibody variable region for somatic hypermutation (SHM) or switch regions leading to class switch recombination (CSR). However, AID also plays a role in accumulating unnecessary mutations across the genome. Mis-targeting of AID results in the initiation of tumor development and leads to greater drug resistance among cancer cells when continually expressed. To identify an AID inhibitor, a small molecule library will be screened in collaboration with NCATS core facility at NIH. To confirm biological function, inhibitors will be examined in an in vitro murine B-cell activation assay and subsequent secondary validation screens. Top molecules will be further screened to identify inhibitory efficacy against a wild type primary splenocytes assay. Using these approaches, we hope to identify a small molecule with great efficacy and low toxicity for use as a molecular probe to further characterize AID's intricacies, or even as a therapeutic.
# A FRET based analysis of cytosine deamination, was developed to identify potential inhibitors of AID catalytic activity. This screen has two signal output, Read 1 evaluates the AID inhibition response. The second readout (Read 2) evaluates UDG response and is uses as a counterscreen to exclude false positive inhibitors. Inhibition in AID and inactivity in the UDG signal is the desired outcome for this assay.
# SEQUENCE No. (e.g., 1, 2, 3, etc.); […] (e.g., Cells, Incubation, Reagent, etc.); VALUE; DESCRIPTION
# 1a; Reagent; 3 uL; [4/3x] 1 uM AID/2.67 U/mL UDG
# 1b; Reagent; 3 uL; 2 U/mL UDG
# 1c; Reagent; 3 uL; 1 uM AID
# 2a; Compound; 46 nL; Follow-up plates (0.64 uM - 10 mM)
# 2b; Control; 46 nL; ATA ([…] - 10 mM)
# 3; Time; 10 min; incubation at room temperature
# 5; Time; 4 hr; incubation at room temperature
# 6; Reagent; 4 uL; [2x] 250 mM NaOH
# 7; Time; 15 sec; centrifuge at 1000 rpm
# 8; Time; 30 min; incubation at room temperature
# 9a; Detection; fluorescence (Read 1: AID); EnVision (PerkinElmer) plate reader, 540 excitation and 590 emission filters
# 9b; Detection; fluorescence (Read 2: UDG); EnVision (PerkinElmer) plate reader, 560 excitation and 665 emission filters
# NOTES (numbers refer to sequence above)
# 1a; Reagents were dispensed in a medium-binding black solid-bottom Greiner plates (789176F) using a BioRptr liquid dispenser. Dispense 3 uL of [4/3x] 1 uM AID (provided by Kohli lab) and [4/3x] 2 U/mL UDG (NEB M0280L) into columns 1, 2, 5 to 48.
# 1b; Dispense 3 uL of [4/3x] 2 U/mL UDG into column 3.
# 1c; Dispense 3 uL of [4/3x] 1 uM AID into column 4.
# 2a; Compound (7-points [uM] (0.64; 3.2; 16; 80; 400; 2,000; 10,000; 20,000) double pin-transferred (Dip Factor = 2) using the Kalypsys (Wako USA) pintool equipped with a 1536 pinhead for a final concentration range of 7.32 nM - 114 uM.
# 2b; 10 mM Aurintricarboxylic Acid (Sigma A1895) (ATA, 8-point, n = 2, 1:2.5 dilution in column 2) double pin-transferred (Dip Factor = 2) using the Kalypsys (Wako USA) pintool equipped with a 1536 pinhead for a [final] range of 186 nM - 114 uM.
# 3; Room temperature incubation.
# 4; Dispense 1 uL of substrate mixture from the Kohli lab [4x] […] DJC20 and [4x] 250 nM DJC23 into columns 1 to 48 .
# 5; Room temperature incubation.
# 6; Dispense 4 uL of substrate mixture [2x] 250 mM NaOH into columns 1 to 48.
# 7; Centrifugation step to remove bubbles.
# 8; Room temperature incubation
# 9a; Fluorescence signal (column label AID) was read using the EnVision plate reader. […]
# % is set by controls: 0 for no effect and ±100 for the full control effect; potency is the fitted concentration of half-maximal effect.
# Single-stranded DNA cytosine deaminase (Homo sapiens), sequence (Q9GZX7 whole entry, looked up): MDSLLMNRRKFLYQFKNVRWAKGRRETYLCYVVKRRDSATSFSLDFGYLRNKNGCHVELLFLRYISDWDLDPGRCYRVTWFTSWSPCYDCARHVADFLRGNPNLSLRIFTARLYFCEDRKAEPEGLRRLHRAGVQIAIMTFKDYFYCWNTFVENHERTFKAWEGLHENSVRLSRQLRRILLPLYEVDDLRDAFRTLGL
Compound,"activity change, negative = inhibition [%]",Potency
CCn1c(SCC(=O)N2CCc3ccccc32)nnc1C(C)NC(=O)c1ccccc1F (configuration not stated),-8.1,
Cc1c(F)cccc1NC(=O)C12CC3CC(CC(C3)C1)C2,-16.2,
COc1ccc(CC(=O)N2CC(=O)Nc3ccc(Br)cc3C2c2ccc(F)cc2)cc1OC (configuration not stated),-20.9,
Cc1ccccc1/C=C1\CCc2ccccc2C1=O,-12.2,
CC(=O)c1c(C)[nH]c(C(=O)C(C)SCc2ccc(Cl)cc2)c1C (configuration not stated),-4.65,
COc1ccccc1-c1cc(=O)c2cc(C)ccc2o1,-7.1,
CCC(=O)c1ccc(C2CCCCC2)cc1,0.556,
COc1ccc(-c2nnc(SCCOc3ccc(Cl)cc3Cl)n2C(C)C)cc1,-26.6,
Cc1ccc(C)c(C(C)NC(=S)NCc2ccc(Cl)cc2)c1 (configuration not stated),-11.9,
C=CCn1c(NCCCOCC)nc2c1c(=O)[nH]c(=O)n2C,-13.2,
Cc1ccc(CNC(=O)c2scnc2C)cn1,-0.773,
COc1cccc(N=C2NN=C(c3ccc4c(c3)CC(C)N4S(C)(=O)=O)CS2)c1 (configuration not stated),21.3,
CC(C)NC(=O)C1CCC(Cn2c(=O)c3sccc3n(Cc3ccc(F)cc3)c2=O)CC1 (configuration not stated),-4.59,
Cc1nc2nc(SCC(=O)c3ccccc3)[nH]c2cc1Br,-8.97,
COc1ccc(OC)c(CNC(=O)c2scnc2C)c1,10.7,
C=CCNCc1ccc(CC)cc1,-3.27,
Cc1cc(C(=O)O)c(C)n1CC(F)(F)F,3.52,
O=C(NC(CCCc1ccccc1)c1ccccc1)c1ccc[n+]([O-])c1 (configuration not stated),-7.86,
CC(=O)Oc1c(Cl)cc(Cl)cc1Sc1cc(Cl)cc(Cl)c1OC(C)=O,-6.63,
COc1cc(F)ccc1NC(=O)Cc1nn(C)c(=O)c2ccccc12,-4.44,
Cc1ccc(S(=O)(=O)NC(C)c2cccs2)cc1 (configuration not stated),2.96,
O=C(Nc1c(N2CCCC2)c2ccccc2oc1=O)c1ccc(Br)o1,4.68,
CCc1ccc(-c2csc(/C(C#N)=C\Nc3ccccc3C)n2)cc1,-2.89,
O=S1(=O)C=CC(N(Cc2ccccc2)Cc2ccccc2F)C1 (configuration not stated),-15.4,

Compound,"activity change, negative = inhibition [%]",Potency
Cc1ccc(-n2c(=O)c3sccc3n(CC(=O)N3CCCCC3C)c2=O)cc1C (configuration not stated),-1.29,
COc1cc(OC)cc(-c2nc3nc(C)c(CCC(=O)Nc4ccccc4)c(C)n3n2)c1,-12.3,
CC(C)CCNC(=S)Nc1cccc(C(F)(F)F)c1,-14,
N#Cc1ncn(CCC(=O)Nc2ccc(F)c(F)c2)n1,,14.1 µM (active)
COc1cc(C(=O)Oc2ccc(C(C)=O)cc2)ccc1C,11.9,
COc1ccc(CNC(=O)/C=C/c2ccc(C)cc2)cc1,-7.12,
Cc1c(Cl)cccc1NC(=O)C1CCCN(c2ncnc3onc(C)c23)C1 (configuration not stated),1.15,
Cc1ccc(CC(=O)NC2(C)CCCc3ccccc32)cc1 (configuration not stated),0.195,
COc1ccccc1CN1CCC(CNC(=O)c2cnn(-c3ccccc3Cl)c2C2CCN(C(=O)OC(C)(C)C)CC2)CC1,,44.7 µM (active)
O=C(Nc1ccc2nc(N3CCCC3)sc2c1)c1ccc(F)cc1,2.27,
COC(=O)c1cc(S(=O)(=O)Nc2ccc(C)c(F)c2)c[nH]1,-0.855,
O=C(CCC1CCCC1)NCc1ccncc1,-3.62,
CN(Cc1cccc(C(F)(F)F)c1)C1CCN(C(=O)c2cncc(Br)c2)CC1,4.19,
CCOC(=O)c1ccc(NC(=O)CCn2cnnn2)cc1,0.636,
CCCCNc1oc(/C=C/c2ccc(OCC)cc2)nc1C#N,-4.06,
COc1cc(C(=O)Nc2ccc(C(=O)O)cc2)c2ccccc2n1,-14.4,
Cc1ccc(OCCSc2nnc(COc3ccccc3Cl)n2C)cc1,-23.4,
N#Cc1ccc(COC(=O)CCC(=O)c2ccccc2)cc1,-10.1,
CCCCOc1ccc(C(=O)N2CC(=O)Nc3ccc(Br)cc3C2c2ccc(F)cc2)cc1 (configuration not stated),,35.5 µM (active)
Cc1ccc(NC(=O)Cn2c(=O)c3c(ncn3CC(C)C)n(CC(C)C)c2=O)cc1F,-19.2,
Cc1cc(C(=O)OCc2cccc(C#N)c2)c(C)o1,2,
NC(=O)NNC(=S)Nc1ccc(SC(F)F)cc1,-2.65,
O=C(O)c1ccc(I)c(Br)c1,-4.24,
CCN(C)Cc1cccc(CNC(=O)NC2CC2)c1,-3.88,

Compound,"activity change, negative = inhibition [%]",Potency
COc1cccc(CN(C)S(=O)(=O)c2cnn(C)c2)c1OC,-0.162,
Cc1cc(-c2noc(COc3ccc(I)cc3)n2)c2ccccc2n1,-15.1,
O=C(NCCc1ccccc1)c1[nH]c2ccccc2c1Cl,4.63,
COc1ccc(-c2csc(N)c2C#N)cc1,28.9,
Cc1cccc(NC(=O)CSc2nnc(CNC(=O)c3cccc(C)c3)n2-c2ccccc2)c1,-8.63,
O=Cc1cccc(Br)c1O,-2.6,
CCCCNC(=O)CSc1c2c(nc3cc(Cl)ccc13)CCCC2,-17.5,
Cc1cc(NC(=O)C(C)Sc2nc(NC3CC3)c3ccccc3n2)no1 (configuration not stated),-6.81,
O=C(N/N=C/c1ccccc1OCCOc1ccc([N+](=O)[O-])cc1)Nc1ccccc1,-3,
O=C(c1cnn(-c2ccc(F)cc2)c1-n1cccc1)N1CCN(c2ccc(F)cc2)CC1,-15,
CC(C)NS(=O)(=O)c1ccc(C(=O)NCC(=O)O)cc1,2.86,
COc1ccc(NC(=O)Cc2ccc3c(c2)OCCO3)cn1,4.51,
Cc1nc2nc(SCC(=O)N(Cc3ccccc3)C(C)C)nn2c(C)c1Cc1ccccc1Cl,,22.4 µM (active)
CCc1nc2ccccc2c(NC(=O)CN(CC)CC)c1C,2.75,
O=C(c1ccc(Cl)cc1Cl)N(C1CCCCC1)C1CCCCC1,-9.19,
c1ccc2cc(OCCSc3ccc4ccccc4n3)ccc2c1,-1.21,
Cc1nn(-c2ncnc3nc[nH]c23)c2c1C(c1cccc(F)c1)CC(=O)N2 (configuration not stated),-20.6,
C[N+](C)(CCCCCC[N+](C)(C)CCCN1C(=O)c2cccc3cccc(c23)C1=O)CCCN1C(=O)c2cccc3cccc(c23)C1=O,,4.47 µM (active)
C(#CCN1CCCCC1)COC(c1ccccc1)c1ccccc1,-6.93,
Cc1ccn2c(F)c(C(F)(F)F)nc2c1,-2.88,
Cc1cc2nc(CSc3nc4ccc(NC(=O)CCC5CCCC5)cc4s3)cc(=O)n2o1,6.43,
O=C(NC1CC1)c1cc(-c2ccc(Cl)cc2)nc2ccccc12,-3.94,
CCCNC(=O)C1CCC(Cn2c(=O)c3sccc3n(Cc3ccccc3F)c2=O)CC1 (configuration not stated),-24.2,
CCCCCCCCc1cnc(-c2ccc(O)cc2)nc1,2.8,
